# Shown are actives, neighbours in structure and some others; about 6% of the full set was active somewhere.
# Tau ThT inhib – inhibitors of human tau fibril formation, thioflavin T binding; recombinant tau K18 P301L, heparin-induced fibrillization, ThT fluorescence; P10636; Potency, µM (highest dose often 57.4 µM), hits mostly inhibitors; 2.1% of 270,000 active; also: nearly all actives have a fitted effect of over 55% in size
#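 Tau K18 P301L fragment (15 uM unlabeled plus 0.24 uM Alexa 594-labeled) in 100 mM sodium acetate pH 7 with compound, fibrillization induced by 20 uM heparin for 6 hr at 37 C. Thioflavin T (30 uM) added, fluorescence read after 1 hr (ex 450, em 510 nm).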
# VDR inhibitor – vitamin D3 receptor (human) inhibition | P11473 | AID 504847 | VDR-SRC2-3 peptide fluorescence polarization, 2 h | Potency, µM, most hits filed as inhibitors | 0.93% of 400,000 active
#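 Compounds are added to VDR with labelled SRC2-3 coactivator peptide and held 2 h at room temperature. Inhibition of the VDR–peptide interaction is then read as a change in fluorescence polarization.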
# Tau fluor counter – counter-screen for tau fibril formation inhibitors; 0.93% of 280,000 active; AID 1463; Potency, µM (doses to about 57.7 µM); tau K18 P301L Alexa594 fluorescence, heparin fibrillization; also: nearly all actives have a fitted effect of over 55% in size
#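 Human tau K18 P301L (15 uM unlabeled, 0.24 uM Alexa 594-labeled) in 100 mM sodium acetate pH 7 with 20 uM heparin, 6 hr at 37 C. ThT 30 uM added, 1 hr ambient; Alexa 594 FP and total fluorescence read at 555/632 nm.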
# PLK1 PBD block – blocks phosphopeptide binding to human PLK1 polo-box domain | AID 720504 | 2.8% of 360,000 active | P53350 | Plk1 PBD binding of FITC phosphopeptide, fluorescence polarization | Potency, µM, actives largely listed as inhibitors; also: series mostly up to about 57 µM; nearly all actives have a fitted effect of over 65% in size
# Sfp PPTase inh – Sfp phosphopantetheinyl transferase inhibition; Biochemical Sfp PPTase activity, qHTS; 3.5% of 310,000 active; Potency, µM, actives largely listed as inhibitors;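 also: the enzyme is Sfp with the accession as filed and its product quenches rhodamine fluorescence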
#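 Fluorescence-quenching assay with 15 nM Sfp, 5 uM rhodamine-CoA and 12.5 uM BHQ-2-labelled ybbR peptide in pH 7.6 Hepes/MgCl2 buffer. Enzyme was pre-incubated with compound for 15 min at room temperature. Rate was taken from the 30-min fluorescence change (525/598 nm).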
# Tau fibril FP – inhibitors of human tau fibril formation; 0.39% of 280,000 active; Potency, µM (titrated, usually from 57.7 µM), hits mostly inhibitors; K18 P301L tau heparin fibrillization, Alexa594 FP, 6 h; P10636; also: nearly all actives have a fitted effect of over 55% in size
#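 Heparin (20 uM) drove fibril formation of recombinant tau K18 P301L, 15 uM unlabeled with 0.24 uM Alexa 594 label, for 6 hr at 37 C in 100 mM sodium acetate pH 7. Fluorescence polarization (555/632 nm) read 1 hr after 30 uM ThT.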
# Numbers stand for hits; n = inactive; u = inconclusive; x = not tested or not shown; [ ] = another dose, or the depositor's remark. Calls follow the shape of the dose curve; as a rule, active = well fitted curve in the direction sought with a large enough effect; inconclusive = small, poorly fitted or top-dose-only effect, or another doubt; inactive = no such curve, though single readings can be large; an effect the other way counts as inactive or inconclusive.
SMILES,Tau ThT inhib,VDR inhibitor,Tau fluor counter,PLK1 PBD block,Sfp PPTase inh,Tau fibril FP
Oc1cccc(/C=N/N(Cc2ccccc2)c2ccccc2)c1,u,n,13µM[quencher],n,n,u
CCn1cnc2c(=O)oc3ccc(S(=O)(=O)Nc4ccc(OC)cc4)cc3c21,n,n,n,x,x,n
COc1cc(OC)cc(C(=O)NC2CCN(CC(=O)Nc3cccc4ccccc34)CC2)c1,u,n,n,n,n,n
N[C@H](C(=O)O)C1C(C(=O)O)C1C(=O)O (stereo partly drawn),n,n,n,x,50µM,n
Cc1cc(C)c2c(=O)n(CC(=O)Nc3cccc(Cl)c3C)sc2n1,x,18µM,u,2.7µM,2.5µM,20µM
O=C(O)C/C(=C\c1cc2c(cc1Br)OCO2)c1nc2ccccc2s1,x,n,x,24µM,u,x
Cc1cc(C)cc(-n2c(C)cc(C(=S)N3CCOCC3)c2C)c1,n,n,n,19µM,u,n
O=C(OCC(=O)N1CCC(c2ccccc2)=N1)c1ccc([N+](=O)[O-])s1,x,n,x,n,x,x
COc1ccc(NS(=O)(=O)c2ccc(F)c(Cl)c2)cn1,x,79µM,x,u,n,x
Clc1ccc(OCCCc2nc(-c3cccnc3)no2)c(Cl)c1,n,n,n,n,32µM,n
Cc1cc2[nH]c(=O)cc(-c3ccccc3)n2n1,x,n,x,n,n,x
O=C(Nc1nc(-c2ccc(Cl)s2)cs1)c1cccs1,u,n,28µM[quencher],u,u,u
COC(=O)c1c(NC(=O)C2SC(=NC3CCCCC3)C(C(N)=O)=C2N)sc2c1CCCC2 (stereo not drawn),u,n,15.8µM[quencher],n,n,u
CCCC(=O)N1CCN(c2ccc(NC(=O)c3ccc4c(c3)OCCO4)cc2)CC1,x,n,x,n,n,x
COCCNC(=S)Nc1cc(OC)c(OC)cc1C#N,n,n,n,n,79µM,n
CCCCCCCCCC[N+](C)(C)CC/C=C1/c2ccccc2Sc2ccc(Cl)cc21,x,n,x,n,32µM,x
Cc1cc(-c2ccccc2)nc(N/N=C/c2ccccc2)n1,x,n,x,n,n,x
Cc1c(NC(=O)c2cccc(NC(=O)COc3ccc(C#N)cc3)c2)c(=O)n(-c2ccccc2)n1C,x,n,x,n,x,x
O=C(N/N=C/c1ccc(Cl)cc1)c1cc(-c2cccnc2)nc2ccccc12,n,n,n,n,n,u
O=S(=O)(c1ccc(NC(=S)Nc2ccc3c(c2)OCO3)cc1)N1CCOCC1,u,n,n,n,n,n
CCc1ccc(NC(=O)CSC2=C(C#N)C(c3ccco3)C3=C(CCCC3=O)N2)cc1 (stereo not drawn),n,n,u,n,n,n
COCc1cc(N2CCCCC2)nc(-c2ccccc2)n1,n,u,n,27µM,n,u
Cc1ccccc1NC1=C/C(=N\S(=O)(=O)c2ccc(C(=O)O)cc2)c2ccccc2C1=O,x,u,x,n,n,x
O=c1/c(=C/c2ccc(O)c([N+](=O)[O-])c2)sc2nc3ccccc3n12,2µM,n,n,u,n,n
CCn1c(SCC(=O)c2ccc(C)cc2)nnc1-c1ccoc1C,u,n,n,n,79.4µM,n
SMILES,Tau ThT inhib,VDR inhibitor,Tau fluor counter,PLK1 PBD block,Sfp PPTase inh,Tau fibril FP
CCCCCNC(=O)C(c1cc2ccccc2o1)n1c(=O)c(-c2ccco2)nc2ccccc21 (stereo not drawn),x,x,x,7.5µM,x,x
OC1c2cc(Cl)cc(Cl)c2N=C2CCCN21 (stereo not drawn),x,x,x,n,x,x
CC(C)(C)C(=O)OCC(=O)C1CCC2C3CCC4=CC(=O)CCC4(C)C3CCC12C (stereo not drawn),n,n,n,x,n,n
CC1=C(/C=C/C(=C/C=C/C(C)=C/C(=O)O)c2ccc(C)cc2)C(C)(C)CCC1,u,22.4µM,n,x,u,u
O=C(Cn1c(=O)oc2cc(S(=O)(=O)N3CCCCC3)ccc21)Nc1cccc(Cl)c1,n,n,n,x,x,n
Cc1cc(C)nc(NNC(=O)NC2CCCCC2)n1,n,u,n,26.7µM,n,n
OCCN(CCO)c1ncnc2c1sc1nc(N3CCOCC3)c3c(c12)CCCC3,n,n,n,n,n,n
Cc1ccccc1S(=O)(=O)N1C(c2ccc(Cl)cc2)CC=C(C(=O)O)C1c1cccc(Cl)c1 (stereo not drawn),x,x,x,27µM,x,x
CCOCCCn1c(SCC(=O)Nc2ccccc2Cl)nc2c(oc3ccccc32)c1=O,n,n,n,x,x,n

# Bioassay records from PubChem BioAssay.
